This is part of a sample that, as a whole, favours compounds with a hit. Of some 83,000 tested, about 20% had one in any assay.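 96-well plates, one dose, 48 hours. Percent growth reported; active if below 10.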 Active and inactive are the calls of the source.
Legend:
Assay in all cases: NCI-60 one-dose screen, 48 h (100 = growth as untreated, 0 = no growth, -100 = all killed)
RPMI-8226 leukemia = settings: 10 µM unless noted
OVCAR-8 ovarian = settings: 10 µM unless noted
OVCAR-5 ovarian = settings: 10 µM unless noted
OVCAR-4 ovarian = settings: 10 µM unless noted
SK-OV-3 ovarian = settings: 10 µM unless noted
IGROV1 ovarian = settings: 10 µM unless noted
OVCAR-3 ovarian = settings: 10 µM unless noted
HS 578T breast = settings: 10 µM unless noted
NCI/ADR-RES ovarian = settings: 10 µM unless noted
T-47D breast = settings: 10 µM unless noted
BT-549 breast = settings: 10 µM unless noted
MDA-MB-435 melanoma = settings: 10 µM unless noted
SW-620 colon = settings: 10 µM unless noted
MCF7 breast = settings: 10 µM
HCT-116 colon = settings: 10 µM unless noted
HCC-2998 colon = settings: 10 µM unless noted
KM12 colon = settings: 10 µM unless noted

SMILES	growth (RPMI-8226 leukemia)	growth (OVCAR-8 ovarian)	growth (OVCAR-5 ovarian)	growth (OVCAR-4 ovarian)	growth (SK-OV-3 ovarian)	growth (IGROV1 ovarian)	growth (OVCAR-3 ovarian)	growth (HS 578T breast)	growth (NCI/ADR-RES ovarian)	growth (T-47D breast)	growth (BT-549 breast)	growth (MDA-MB-435 melanoma)	growth (SW-620 colon)	growth (MCF7 breast)	growth (HCT-116 colon)	growth (HCC-2998 colon)	growth (KM12 colon)
Nc1nonc1-n1nncc1-c1cccnc1	105% (inactive)	111% (inactive)	110% (inactive)	98.8% (inactive)	104% (inactive)	103% (inactive)	116% (inactive)	101% (inactive)	105% (inactive)	93.9% (inactive)	105% (inactive)	102% (inactive)	111% (inactive)	93.4% (inactive)	106% (inactive)	112% (inactive)	–
COc1ccc(C2c3ccc4ccccc4c3Oc3ncn(CCCn4ccnc4)c(=N)c32)cc1OC (stereo not given)	36.1% (inactive)	67.8% (inactive)	67.5% (inactive)	58.9% (inactive)	76.1% (inactive)	72.8% (inactive)	61.3% (inactive)	83.9% (inactive)	67.8% (inactive)	72.4% (inactive)	69.9% (inactive)	64.5% (inactive)	64.4% (inactive)	51.8% (inactive)	28.8% (inactive)	73.3% (inactive)	–
O=C(O)CCC(=O)c1ccc(C2CCCCCC2)cc1	95.8% (inactive)	102% (inactive)	105% (inactive)	102% (inactive)	103% (inactive)	101% (inactive)	105% (inactive)	102% (inactive)	102% (inactive)	96.2% (inactive)	94.9% (inactive)	105% (inactive)	107% (inactive)	96.6% (inactive)	98.5% (inactive)	108% (inactive)	105% (inactive)
CCN1C(=O)N(CC)C2Nn3c(s/c(=C\c4ccccc4F)c3=O)=NC21 (stereo not given)	54.1% (inactive)	44% (inactive)	76.5% (inactive)	84.9% (inactive)	44.8% (inactive)	61.1% (inactive)	28.5% (inactive)	56.9% (inactive)	7.68% (active)	72.8% (inactive)	44.3% (inactive)	-19.9% (active)	38.4% (inactive)	33.1% (inactive)	17.5% (inactive)	36.1% (inactive)	28.5% (inactive)
NC(CCl)=NCCC[C@H](N)C(=O)O	99.6% (inactive)	99.5% (inactive)	105% (inactive)	93% (inactive)	105% (inactive)	116% (inactive)	117% (inactive)	99.3% (inactive)	101% (inactive)	98.2% (inactive)	129% (inactive)	100% (inactive)	100% (inactive)	84.8% (inactive)	99% (inactive)	99.9% (inactive)	106% (inactive)
Oc1c(CN2CCN(c3ccccc3F)CC2)cc(Br)c2cccnc12	-0.421% (active)	-49% (active)	-19.3% (active)	-81% (active)	-8.19% (active)	-34.1% (active)	-86% (active)	-10.3% (active)	23.8% (inactive)	14.3% (inactive)	-53.8% (active)	-48.3% (active)	-13.5% (active)	9.33% (active)	-36.4% (active)	30.7% (inactive)	0.135% (active)
CC(C)CCNCC(O)Cn1c2ccccc2c2ccccc21 (stereo not given)	-24% (active)	6.95% (active)	41.3% (inactive)	21.8% (inactive)	28.5% (inactive)	10.3% (inactive)	-36.2% (active)	24.3% (inactive)	20% (inactive)	12.2% (inactive)	84.3% (inactive)	5.65% (active)	12.5% (inactive)	8.76% (active)	4% (active)	12.1% (inactive)	15.7% (inactive)
FC(F)(F)c1cccc(Nc2nc3ccccc3nc2Nc2cccc(C(F)(F)F)c2)c1	-30.9% (active)	-24.3% (active)	4.13% (active)	11.7% (inactive)	32% (inactive)	-58.2% (active)	-29.7% (active)	-4.37% (active)	77.9% (inactive)	-61.7% (active)	7.74% (active)	-71.8% (active)	-26.9% (active)	-57% (active)	-41.7% (active)	-55.1% (active)	-37.2% (active)
CCN(CCO)CCNc1ccc(C)c2sc3cc(Cl)ccc3c(=O)c12	28.2% (inactive)	38.6% (inactive)	64.4% (inactive)	70.8% (inactive)	62.2% (inactive)	56.6% (inactive)	39.3% (inactive)	41.9% (inactive)	45.4% (inactive)	53.9% (inactive)	69.6% (inactive)	-68.6% (active)	-85% (active)	-83.1% (active)	-66.1% (active)	-96.8% (active)	–
O=c1nc2sc3nc4ccccc4cc3cc-2s1	128% (inactive)	112% (inactive)	120% (inactive)	115% (inactive)	108% (inactive)	127% (inactive)	140% (inactive)	79.9% (inactive)	103% (inactive)	119% (inactive)	112% (inactive)	117% (inactive)	107% (inactive)	98.1% (inactive)	102% (inactive)	106% (inactive)	129% (inactive)
COc1ccc(N)c(-c2cc3c(c4c2[nH]c2ccc(OC)cc24)CCCC3)c1	68.5% (inactive)	87.4% (inactive)	95.5% (inactive)	93.3% (inactive)	77.3% (inactive)	71.1% (inactive)	86.1% (inactive)	85.9% (inactive)	85.7% (inactive)	62.7% (inactive)	74.6% (inactive)	93.6% (inactive)	83.3% (inactive)	69.1% (inactive)	58.4% (inactive)	104% (inactive)	–
CCCCOCc1cc(CN2CCN(C)CC2)c(O)c2ncccc12	48.2% (inactive)	27.1% (inactive)	73% (inactive)	31.1% (inactive)	42.5% (inactive)	80.8% (inactive)	23.9% (inactive)	79.3% (inactive)	5.45% (active)	67.3% (inactive)	62% (inactive)	80.8% (inactive)	45.6% (inactive)	27.2% (inactive)	19.1% (inactive)	57.8% (inactive)	40.6% (inactive)
Cc1cc(OC(=O)c2ccc([N+](=O)[O-])cc2)nc2[nH]c(=O)sc12	99.8% (inactive)	102% (inactive)	105% (inactive)	98.7% (inactive)	115% (inactive)	96.9% (inactive)	108% (inactive)	95.7% (inactive)	104% (inactive)	99.7% (inactive)	111% (inactive)	108% (inactive)	104% (inactive)	90.2% (inactive)	105% (inactive)	104% (inactive)	102% (inactive)
Cc1c(C(=O)OCCO)cc(-c2ccc(Cl)cc2)n1-c1ccc(Cl)cc1Cl	84.9% (inactive)	83.8% (inactive)	84.1% (inactive)	97.3% (inactive)	72.7% (inactive)	90.2% (inactive)	91.9% (inactive)	81.3% (inactive)	77.1% (inactive)	62% (inactive)	92.8% (inactive)	4.72% (active)	67.3% (inactive)	44.3% (inactive)	60.3% (inactive)	100% (inactive)	52.4% (inactive)
O=C(O)CCCN1C(=O)C2C3CCC(C3)C2C1=O (stereo not given)	108% (inactive)	103% (inactive)	104% (inactive)	109% (inactive)	103% (inactive)	102% (inactive)	112% (inactive)	115% (inactive)	108% (inactive)	101% (inactive)	107% (inactive)	99.7% (inactive)	112% (inactive)	109% (inactive)	108% (inactive)	106% (inactive)	103% (inactive)
CC(C)CCOc1ccc(-c2n[nH]c(C(F)(F)F)c2-c2cncc(C#N)c2)c(O)c1	-31.8% (active)	12.5% (inactive)	36.9% (inactive)	20.5% (inactive)	-7.94% (active)	46.9% (inactive)	2.95% (active)	18% (inactive)	2.45% (active)	2.83% (active)	6.56% (active)	7.91% (active)	14.3% (inactive)	2.95% (active)	2.41% (active)	16.2% (inactive)	7.94% (active)
CCCCC(O)(c1ccc(Cl)cc1)C(CN1CCOCC1)c1ccc(Cl)cc1 (stereo not given)	18.5% (inactive)	22.3% (inactive)	83.1% (inactive)	32% (inactive)	81.1% (inactive)	40% (inactive)	3.29% (active)	40% (inactive)	29.9% (inactive)	32% (inactive)	59.5% (inactive)	26.2% (inactive)	47.1% (inactive)	17.7% (inactive)	33.2% (inactive)	24.6% (inactive)	–
COc1cc(C2C(C#N)=C(N)OC3=C2C(=O)c2ccccc2C3=O)cc(OC)c1O (stereo not given)	17.1% (inactive)	33.7% (inactive)	65.5% (inactive)	81.9% (inactive)	48.2% (inactive)	62.1% (inactive)	1.44% (active)	6.8% (active)	66.5% (inactive)	88.4% (inactive)	57.7% (inactive)	-31% (active)	13.4% (inactive)	20% (inactive)	22.5% (inactive)	45% (inactive)	–

From PubChem BioAssay (NCI)
